Assay results published in the supplement of paper PMC10849652.
Targets with a hit are over-represented here; the source holds about 7,900 in all. About 0.6% of all pairs of compound and target were hits.

Compound: C/C(=N\NC(=O)C1=CC(=CC=C1)S(=O)(=O)N2CCOCC2)/C3=C(C=CC(=C3)Cl)O
Assay: log2 fold change, soluble protein after heating vs DMSO (PISA); higher = thermal stabilisation; K562 cells, 10 uM, 30 min; active = over 0.2 and 3.5 SD of the protein, either way, in both replicates (recomputed)
How it was run: (§1)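 Quantification of soluble protein used TMTpro 16plex LC-MS/MS, with channel sums equalised. Samples were the supernatant after 21,000xg for 90 min of pooled aliquots from K562 cells (2×10^6 cells/mL) treated with 10 μM compound for 30 min, heated for 3 min over 48°C-58°C, and extracted in PBS with 0.5% NP-40 at 4°C. Values, from duplicates, describe thermal stability against control samples on a log2 fold-change scale.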

UniProt P54619, sequence (P54619 whole entry, looked up): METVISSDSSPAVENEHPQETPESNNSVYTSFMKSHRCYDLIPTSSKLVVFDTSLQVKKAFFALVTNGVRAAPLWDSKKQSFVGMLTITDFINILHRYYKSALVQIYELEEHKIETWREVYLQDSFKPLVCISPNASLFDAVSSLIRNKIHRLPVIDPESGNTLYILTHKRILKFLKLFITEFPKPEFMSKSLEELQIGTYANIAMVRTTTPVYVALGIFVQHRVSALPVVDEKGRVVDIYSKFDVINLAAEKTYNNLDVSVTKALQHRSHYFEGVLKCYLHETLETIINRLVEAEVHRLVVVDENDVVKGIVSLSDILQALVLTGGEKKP
UniProt Q01970, sequence (Q01970 whole entry, looked up): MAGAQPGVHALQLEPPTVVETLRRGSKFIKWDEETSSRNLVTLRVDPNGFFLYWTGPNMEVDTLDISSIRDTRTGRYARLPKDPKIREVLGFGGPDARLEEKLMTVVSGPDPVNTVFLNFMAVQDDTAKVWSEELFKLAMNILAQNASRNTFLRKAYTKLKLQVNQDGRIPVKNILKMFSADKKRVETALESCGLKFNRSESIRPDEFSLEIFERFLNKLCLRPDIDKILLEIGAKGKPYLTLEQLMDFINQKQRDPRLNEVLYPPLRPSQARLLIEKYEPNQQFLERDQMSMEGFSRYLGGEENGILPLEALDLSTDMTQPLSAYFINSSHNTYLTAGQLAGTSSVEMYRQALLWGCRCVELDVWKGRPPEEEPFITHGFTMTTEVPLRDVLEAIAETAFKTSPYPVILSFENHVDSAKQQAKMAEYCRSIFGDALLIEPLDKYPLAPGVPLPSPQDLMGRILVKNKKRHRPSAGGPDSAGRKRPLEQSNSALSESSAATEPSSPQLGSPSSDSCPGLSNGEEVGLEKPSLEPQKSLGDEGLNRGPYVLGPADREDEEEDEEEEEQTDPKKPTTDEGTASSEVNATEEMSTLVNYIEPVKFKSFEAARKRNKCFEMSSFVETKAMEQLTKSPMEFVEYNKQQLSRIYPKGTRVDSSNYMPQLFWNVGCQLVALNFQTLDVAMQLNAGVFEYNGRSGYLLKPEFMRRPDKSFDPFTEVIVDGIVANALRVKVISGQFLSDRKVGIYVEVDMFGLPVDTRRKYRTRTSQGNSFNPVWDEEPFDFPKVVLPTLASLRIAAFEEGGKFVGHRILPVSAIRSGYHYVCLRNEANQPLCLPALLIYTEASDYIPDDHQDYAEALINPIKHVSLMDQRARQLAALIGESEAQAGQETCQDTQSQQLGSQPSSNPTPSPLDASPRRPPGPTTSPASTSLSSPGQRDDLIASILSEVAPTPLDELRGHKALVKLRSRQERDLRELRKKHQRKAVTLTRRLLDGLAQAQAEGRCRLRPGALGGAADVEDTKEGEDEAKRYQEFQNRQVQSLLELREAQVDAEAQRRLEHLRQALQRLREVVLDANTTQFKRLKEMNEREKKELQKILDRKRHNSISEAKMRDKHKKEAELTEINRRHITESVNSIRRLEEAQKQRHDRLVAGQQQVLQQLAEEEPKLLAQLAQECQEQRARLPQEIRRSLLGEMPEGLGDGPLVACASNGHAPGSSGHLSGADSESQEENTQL
UniProt Q8NEB9, sequence (Q8NEB9 whole entry, looked up): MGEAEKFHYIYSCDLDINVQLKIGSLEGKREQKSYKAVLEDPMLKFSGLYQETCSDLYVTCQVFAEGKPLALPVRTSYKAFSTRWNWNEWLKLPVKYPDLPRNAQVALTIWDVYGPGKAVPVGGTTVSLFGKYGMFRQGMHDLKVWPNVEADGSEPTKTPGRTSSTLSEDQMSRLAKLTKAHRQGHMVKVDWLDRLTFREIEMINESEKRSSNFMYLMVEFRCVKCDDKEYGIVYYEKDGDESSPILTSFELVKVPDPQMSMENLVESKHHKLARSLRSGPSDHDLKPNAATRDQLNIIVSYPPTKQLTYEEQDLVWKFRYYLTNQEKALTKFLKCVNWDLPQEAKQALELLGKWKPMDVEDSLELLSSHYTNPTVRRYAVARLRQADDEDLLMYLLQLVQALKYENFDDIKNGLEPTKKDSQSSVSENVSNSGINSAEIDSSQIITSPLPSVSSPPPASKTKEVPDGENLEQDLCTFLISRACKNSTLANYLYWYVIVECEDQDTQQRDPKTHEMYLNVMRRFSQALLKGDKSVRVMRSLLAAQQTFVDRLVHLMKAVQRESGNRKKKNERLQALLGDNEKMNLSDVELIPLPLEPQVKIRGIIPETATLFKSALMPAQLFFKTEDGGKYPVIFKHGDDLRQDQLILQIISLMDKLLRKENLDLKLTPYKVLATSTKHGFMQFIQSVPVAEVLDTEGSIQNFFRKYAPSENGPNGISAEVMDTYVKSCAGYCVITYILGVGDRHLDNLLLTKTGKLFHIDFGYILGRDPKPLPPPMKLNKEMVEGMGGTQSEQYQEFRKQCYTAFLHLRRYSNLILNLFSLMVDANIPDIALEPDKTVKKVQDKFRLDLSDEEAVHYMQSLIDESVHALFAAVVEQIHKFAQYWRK
UniProt Q8NAV1, sequence (Q8NAV1 whole entry, looked up): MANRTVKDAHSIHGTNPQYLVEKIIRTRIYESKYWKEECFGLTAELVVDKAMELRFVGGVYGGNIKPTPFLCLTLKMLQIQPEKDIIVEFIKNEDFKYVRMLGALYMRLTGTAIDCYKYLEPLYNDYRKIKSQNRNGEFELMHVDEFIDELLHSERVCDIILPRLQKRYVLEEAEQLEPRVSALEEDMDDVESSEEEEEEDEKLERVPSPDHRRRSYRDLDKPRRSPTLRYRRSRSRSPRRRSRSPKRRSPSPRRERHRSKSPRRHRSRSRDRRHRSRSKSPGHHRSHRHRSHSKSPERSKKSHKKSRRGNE
UniProt Q15257, sequence (Q15257 whole entry, looked up): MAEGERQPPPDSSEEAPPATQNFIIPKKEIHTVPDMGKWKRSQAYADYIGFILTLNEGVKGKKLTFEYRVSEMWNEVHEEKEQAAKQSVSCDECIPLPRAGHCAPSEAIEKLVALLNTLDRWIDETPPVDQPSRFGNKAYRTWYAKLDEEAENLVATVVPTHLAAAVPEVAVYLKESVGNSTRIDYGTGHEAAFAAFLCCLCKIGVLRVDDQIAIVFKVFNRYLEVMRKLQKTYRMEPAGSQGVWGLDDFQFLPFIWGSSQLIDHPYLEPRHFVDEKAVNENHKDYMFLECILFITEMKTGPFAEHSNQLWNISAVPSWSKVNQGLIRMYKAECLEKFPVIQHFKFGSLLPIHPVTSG
UniProt Q8WUM4, sequence (Q8WUM4 whole entry, looked up): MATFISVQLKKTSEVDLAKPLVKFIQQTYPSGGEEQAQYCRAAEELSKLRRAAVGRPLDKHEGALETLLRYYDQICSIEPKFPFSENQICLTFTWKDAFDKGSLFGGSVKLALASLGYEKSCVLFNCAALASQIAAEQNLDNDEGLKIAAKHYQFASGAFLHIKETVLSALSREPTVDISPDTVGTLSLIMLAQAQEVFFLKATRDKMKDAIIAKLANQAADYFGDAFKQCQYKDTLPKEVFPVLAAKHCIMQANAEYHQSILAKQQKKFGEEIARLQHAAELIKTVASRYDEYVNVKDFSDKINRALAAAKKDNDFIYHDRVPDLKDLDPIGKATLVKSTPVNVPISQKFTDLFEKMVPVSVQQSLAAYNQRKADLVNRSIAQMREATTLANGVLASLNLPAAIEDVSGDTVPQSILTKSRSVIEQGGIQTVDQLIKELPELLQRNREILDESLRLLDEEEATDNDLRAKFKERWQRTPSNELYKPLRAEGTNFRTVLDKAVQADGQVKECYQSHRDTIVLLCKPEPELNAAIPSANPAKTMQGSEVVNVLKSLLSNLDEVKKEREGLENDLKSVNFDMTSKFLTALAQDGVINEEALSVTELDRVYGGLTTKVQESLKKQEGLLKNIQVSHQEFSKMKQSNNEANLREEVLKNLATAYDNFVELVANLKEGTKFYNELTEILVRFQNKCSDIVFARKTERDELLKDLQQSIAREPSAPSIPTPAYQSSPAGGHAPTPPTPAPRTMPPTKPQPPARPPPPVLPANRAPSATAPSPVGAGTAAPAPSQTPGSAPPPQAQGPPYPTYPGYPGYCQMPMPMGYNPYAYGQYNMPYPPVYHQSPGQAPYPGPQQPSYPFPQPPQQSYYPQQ
UniProt O43395, sequence (O43395 whole entry, looked up): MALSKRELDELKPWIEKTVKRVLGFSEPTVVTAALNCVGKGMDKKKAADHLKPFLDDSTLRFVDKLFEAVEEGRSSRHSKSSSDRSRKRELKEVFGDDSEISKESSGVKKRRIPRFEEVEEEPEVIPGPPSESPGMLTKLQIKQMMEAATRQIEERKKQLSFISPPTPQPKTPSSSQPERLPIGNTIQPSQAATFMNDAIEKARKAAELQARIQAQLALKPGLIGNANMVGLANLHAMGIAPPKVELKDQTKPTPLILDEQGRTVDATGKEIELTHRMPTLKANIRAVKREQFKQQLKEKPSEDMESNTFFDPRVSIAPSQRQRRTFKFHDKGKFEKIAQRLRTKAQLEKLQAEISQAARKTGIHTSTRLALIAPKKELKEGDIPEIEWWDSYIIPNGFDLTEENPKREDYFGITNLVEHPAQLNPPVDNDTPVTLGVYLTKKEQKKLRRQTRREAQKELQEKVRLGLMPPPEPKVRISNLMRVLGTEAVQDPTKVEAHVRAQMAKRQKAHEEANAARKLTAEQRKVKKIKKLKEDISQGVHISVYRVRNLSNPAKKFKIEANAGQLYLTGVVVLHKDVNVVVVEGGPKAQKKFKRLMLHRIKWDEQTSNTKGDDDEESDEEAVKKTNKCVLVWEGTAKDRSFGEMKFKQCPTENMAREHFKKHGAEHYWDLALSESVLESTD
UniProt O96011, sequence (O96011 whole entry, looked up, change not shown): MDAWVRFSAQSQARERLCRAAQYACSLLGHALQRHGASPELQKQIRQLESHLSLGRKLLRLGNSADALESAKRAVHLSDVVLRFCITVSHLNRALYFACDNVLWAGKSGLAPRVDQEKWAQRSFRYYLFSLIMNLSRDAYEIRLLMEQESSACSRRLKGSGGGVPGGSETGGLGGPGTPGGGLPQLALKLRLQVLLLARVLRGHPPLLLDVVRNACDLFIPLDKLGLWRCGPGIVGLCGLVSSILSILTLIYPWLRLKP

log2 fold change, inactive:
PTPA (UniProt Q15257) 0.034
PLSCR1 (UniProt O15162) 0.03
POLR2M (UniProt P0CAP2) -0.033
PEX11B (UniProt O96011) 0.058
PSMD1 (UniProt Q99460) -0.074
PLCB3 (UniProt Q01970) 0.028
PRKCD (UniProt Q05655) 0.004
PIR (UniProt O00625) -0.058
PFDN1 (UniProt O60925) 0.012
POLR3B (UniProt Q9NW08) -0.027
PPP2R5E (UniProt Q16537) 0.096
PRPF40A (UniProt O75400) 0.083
PC (UniProt P11498) 0.101
PCBP2 isoform 3 (UniProt Q15366) 0.087
PNN (UniProt Q9H307) -0.001
PTTG1 (UniProt O95997) 0.094
POLR2K (UniProt P53803) 0.021
PAK4 (UniProt O96013) -0.066
PRPF38A (UniProt Q8NAV1) 0.035
PRKACA (UniProt P17612) 0.033
POLR3K (UniProt Q9Y2Y1) 0.005
PRKAR1B (UniProt P31321) -0.056
PRPF3 (UniProt O43395) 0.144
PLCL1 (UniProt Q15111) -0.122
PI4K2A (UniProt Q9BTU6) -0.01
PELP1 (UniProt Q8IZL8) 0.044
PDE12 (UniProt Q6L8Q7) 0.018
PRKAA1 isoform 2 (UniProt Q13131) 0.026
PDE4A (UniProt P27815) 0.013
PDCD6IP (UniProt Q8WUM4) 0.167
PCBP1 (UniProt Q15365) 0.092
PRKAG1 isoform 3 (UniProt P54619) 0.038
PPP6R1 (UniProt Q9UPN7) -0.017
PIK3CB (UniProt P42338) 0.018
PIK3C3 (UniProt Q8NEB9) -0.004
PIP4K2A (UniProt P48426) 0.028

Compound: C1=CC(=C(C=C1Cl)C2=NC3=NC=CN=C3C(=N2)NC4=CC=NC=C4)F
Assay: as above
How it was run: as §1

log2 fold change, inactive:
PTPA (UniProt Q15257) 0.069
PLSCR1 (UniProt O15162) 0.089
POLR2M (UniProt P0CAP2) -0.054
PEX11B (UniProt O96011) 0.162
PSMD1 (UniProt Q99460) 0.028
PLCB3 (UniProt Q01970) 0.005
PRKCD (UniProt Q05655) 0.028
PIR (UniProt O00625) 0.025
PFDN1 (UniProt O60925) 0.263
POLR3B (UniProt Q9NW08) -0.003
PPP2R5E (UniProt Q16537) 0.005
PRPF40A (UniProt O75400) -0.087
PC (UniProt P11498) 0.117
PCBP2 isoform 3 (UniProt Q15366) 0.038
PNN (UniProt Q9H307) 0.032
PTTG1 (UniProt O95997) -0.024
POLR2K (UniProt P53803) -0.037
PAK4 (UniProt O96013) 0.017
PRPF38A (UniProt Q8NAV1) -0.01
PRKACA (UniProt P17612) -0.054
POLR3K (UniProt Q9Y2Y1) -0.005
PRKAR1B (UniProt P31321) -0.036
PRPF3 (UniProt O43395) 0.069
PLCL1 (UniProt Q15111) 0.117
PI4K2A (UniProt Q9BTU6) 0.01
PELP1 (UniProt Q8IZL8) -0.035
PDE12 (UniProt Q6L8Q7) 0.052
PRKAA1 isoform 2 (UniProt Q13131) 0.084
PDE4A (UniProt P27815) 0.319
PDCD6IP (UniProt Q8WUM4) 0.045
PCBP1 (UniProt Q15365) 0.062
PRKAG1 isoform 3 (UniProt P54619) -0.016
PPP6R1 (UniProt Q9UPN7) 0.013
PIK3CB (UniProt P42338) 0.002
PIK3C3 (UniProt Q8NEB9) -0.157
PIP4K2A (UniProt P48426) 0.075
